# Results from ChEMBL document CHEMBL1157539, “Thousands of chemical starting points for antimalarial lead identification” (Nature, 2010).
# Test system: HepG2
# Test: GSK_TCMDC: Percent inhibition of human HepG2 cell line. Test compounds present at 10uM.
# Type: functional
row,Compound,Inhibition [%]
1,O=C(Nc1cccc(OC2CCN(Cc3ccsc3)CC2)c1)c1ccc(C(F)(F)F)cc1.O=C(O)C(F)(F)F,25
2,CO/C(=C\C=C\c1cc2cc(Cl)c(Cl)cc2[nH]1)C(=O)NCCCN1CCN(c2cccc(O)c2)CC1,46
3,Cc1ccc2c(=O)cc(CCc3cccc(F)c3F)n(CC(=O)N(Cc3ccc(-c4ccc(C(F)(F)F)cc4)cc3)C3CCN(C)CC3)c2n1.O=C(O)C(O)C(O)C(=O)O,49
4,Cc1cc(N2CCN(C3CCCCC3)CC2)nc2cccc(O)c12,12
5,COc1ccc(NC(=O)/C=C/c2ccc(-c3ccccc3)cc2)cc1N1CCN(C)CC1.O=C(O)C(=O)O,21
6,Oc1cc(NC[C@@H]2CCC[C@@H]2NCc2ccc(Cl)c(Cl)c2)nc2ccccc12,9
7,Fc1ccc(COc2ccc(Nc3ncnc4ccc(I)cc34)cc2Cl)cc1,28
8,NCc1ccc(-c2cccc(CNC3CCN(Cc4ccccc4)CC3)c2)cc1.O=C(O)C(F)(F)F,24
9,O=C(Nc1cccc(Cl)c1)N(CCCn1ccnc1)Cc1csc(-c2ccc(CNCc3ccccc3)cc2)n1.O=C(O)C(F)(F)F,11
10,CN(C)CC(O)C(c1ccccc1)c1cccc(Br)c1.Cl (configuration not stated),22
11,CCCCN1CC[C@@H](CCC(O)c2ccnc3ccc(OCCC(C)C)cc23)[C@@H](CC)C1.O=C(O)C(=O)O (some centres not stated),22
12,O=C(NCCCCN1CCC(c2ccc3c(c2OCc2ccncc2)CCCC3)CC1)c1ccc(NC(=O)c2ccc(Cl)cc2)cc1,62
13,COc1ccc(CN2CCCC(N3CC4(OC3=O)c3ccccc3-c3ccccc34)C2)c(O)c1 (configuration not stated),14
14,O=C(Nc1nc2ccc(Cl)cc2s1)c1csnn1,15
15,CCCCCCCC1CCN(C[C@H](O)c2ccnc3ccc(OC)cc23)CC1.O=C(O)C(=O)O,23
16,COc1ccc2nccc(NC(=O)C3CCC(NCc4ccc5c(c4)NC(=O)CS5)CC3)c2c1 (configuration not stated),0

row,Compound,Inhibition [%]
1,N=C(N)c1ccc(NC(=O)c2cc(Sc3ccc(O)c(C(=O)Nc4ccc(C(=N)N)cc4)c3)ccc2O)cc1,11
2,CN1CCN(CC(=O)Nc2ccc(-c3ccc(-c4nc5ccccc5[nH]4)s3)cc2)CC1,12
3,Cc1cc(Cl)c(S(=O)(=O)NC2CCCC2)cc1OCC(=O)NC1CCCCC1,19
4,CC(=O)N(C)c1cccc(C(=O)Nc2ccc(-c3cccc(-c4nc5cccc(C)c5[nH]4)c3)cc2)c1,86
5,CCNc1cc(C(=O)N[C@@H](Cc2ccccc2)[C@H](O)CNCCCc2ccc(OC)cc2)cc(N2CCCC2=O)c1.O=C(O)C(F)(F)F,4
6,CCOC(=O)CN(c1ccc(Br)cc1OCCOc1cc(Br)ccc1N(CC(=O)OCC)C(C)C(=O)OCC)C(C)C(=O)OCC (configuration not stated),0
7,C[C@@H](CC1CCCCC1)OC(=O)N[C@H]1CCN(C#N)C1,7
8,CN(CCN(C)CC(O)c1ccc(Cl)c(Cl)c1)CC(O)c1ccc(Cl)c(Cl)c1.Cl (configuration not stated),22
9,CC(C)c1sc(N2CCN(C)CC2)nc1C(=O)NCCc1ccc(Cl)c(Cl)c1.O=C(O)C(F)(F)F,10
10,CCC[C@@H]([C@@H](CC1CCCCC1)C(=O)N[C@H](C(=O)Nc1nccs1)[C@H](C)O)N(O)C=O,0
11,O=C(Nc1ccc(CN2CCN(S(=O)(=O)c3ccc(Cl)s3)CC2)cc1)c1cccs1.O=C(O)C(F)(F)F,14
12,Br.CCCCCCCN(CCCCCCC)CCNc1cc(C)nc2ccccc12,39
13,O=[N+]([O-])c1ccc(C2=NN(S(=O)(=O)c3c(Cl)cc(Cl)cc3Cl)CCCC2)cc1,5
14,CN1CCN(CCCN(Cc2csc(-c3ccc(CNCc4ccccc4)cc3)n2)C(=O)Nc2ccc3ccccc3c2)CC1.O=C(O)C(F)(F)F,12
15,O=C(N[C@H]1CCN(Cc2ccc(OCCN3CCNCC3)c3ccccc23)C1)c1ccc(Cl)c(Cl)c1.O=C(O)C(F)(F)F,53
16,O=[N+]([O-])c1ccc2ncnc(Nc3ccc(F)c(Cl)c3)c2c1,0
